“And” between values parts separate entries of the source, which are not always exact repeats. Equal values may be shown once. The panel holds about 83,000 compounds, 20% with a hit somewhere; the sample as a whole holds those more often.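 Percent growth is the endpoint: 0 to 100 indicates growth inhibition (40 means 60% inhibition), 0 means no net growth, and negative values indicate cell death.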 Unmarked numbers belong to inactive results. The source made the active and inactive calls. How the source made its calls: active means growth percent below 10; inactive means the rest.

Test systems include T-47D breast; BT-549 breast; MDA-MB-435 melanoma; SW-620 colon; MCF7 breast; HCT-116 colon; HCC-2998 colon; KM12 colon; MDA-MB-468 breast.
Assay in all cases: NCI-60 one-dose screen, 48 h (100 = growth as untreated, 0 = no growth, -100 = all killed)
Conditions in all cases: 10 µM unless noted

In the case of `O=C1CC(c2ccc(I)cc2)OC2C=Cc3ccccc3C12` (stereo not given), the growth is 87.8% in the assay on T-47D breast; 108% with BT-549 breast; 97.4% with MDA-MB-435 melanoma; 103% in the assay with SW-620 colon; 83.3% with MCF7 breast; 98.9% in the assay on HCT-116 colon. The growth is 117% in the assay with HCC-2998 colon, 92.9% in the assay on KM12 colon and 123% in the assay with MDA-MB-468 breast.
On to `Cc1cn(-c2cc(NC(=O)c3ccc(C)c(-n4cc(-c5cnc6cccnn56)nn4)c3)cc(C(F)(F)F)c2)cn1`, for which the growth was 94.6% in the assay on T-47D breast; 158% in the assay on BT-549 breast; 57.7% in the assay on MDA-MB-435 melanoma; 84.9% in the assay with SW-620 colon; 98.6% with MCF7 breast; 53.2% with HCT-116 colon. Also, the growth was 82.2% in the assay with HCC-2998 colon, 54.9% with KM12 colon and 99.1% in the assay on MDA-MB-468 breast.
Regarding `COc1cccc(NC(=O)c2ccc(NC(=O)CCl)s2)c1`, the growth with T-47D breast was 26.2%; in the assay with BT-549 breast it was 27.2%; with MDA-MB-435 melanoma it was 2.66% (active); with SW-620 colon it was 3.86% (active); in the assay with MCF7 breast, 5.63% (active); with HCT-116 colon, -27.4% (active). For the same compound, the growth in the assay with HCC-2998 colon is 80.6%; in the assay on KM12 colon it was 42.4%; in the assay with MDA-MB-468 breast, -14.7% (active).
On to `Cc1cnc2ccc(Oc3ccccc3-c3ccccc3)nn12`, for which the growth is 110% with T-47D breast; 107% in the assay with BT-549 breast; 110% with MDA-MB-435 melanoma; 124% in the assay on SW-620 colon; 93% in the assay on MCF7 breast; 101% in the assay with HCT-116 colon. Besides, the growth in the assay on HCC-2998 colon was 113%; with KM12 colon, 107%; in the assay with MDA-MB-468 breast, 108%.
As to `N#C/C(=C/c1ccc(Cl)cc1)c1nnc(NC(=O)c2ccc(-n3c(=O)[nH]c4ccccc4c3=O)cc2)s1`, the growth in the assay on T-47D breast is 64.2%; with BT-549 breast it was 40%; in the assay on MDA-MB-435 melanoma it was 84.7%; in the assay on SW-620 colon it was 73.8%; in the assay on MCF7 breast, 38%; in the assay on HCT-116 colon it was 46.4%. Further, the growth was 23.5% in the assay on HCC-2998 colon, 23.6% in the assay with KM12 colon and 34.9% in the assay on MDA-MB-468 breast.
Consider `O=C(N/N=C/c1ccsc1)c1[nH]c2ccc(Br)cc2c1-c1ccccc1`, for which the growth is -21.6% (active) in the assay on T-47D breast; -86% (active) with BT-549 breast; -85.3% (active) in the assay with MDA-MB-435 melanoma; -68% (active) in the assay with SW-620 colon; -50.9% (active) with MCF7 breast; -71% (active) in the assay on HCT-116 colon. In addition, the growth in the assay on HCC-2998 colon was -59.4% (active); in the assay with KM12 colon, -49.3% (active); in the assay with MDA-MB-468 breast, -25.6% (active).
Regarding `COc1cc(/C=C/C(=O)c2cnn(-c3cc(=O)[nH]c4ccc(Cl)cc34)c2C)cc(OC)c1OC`, the growth in the assay on T-47D breast is -31.4% (active); with BT-549 breast, -47% (active); in the assay with MDA-MB-435 melanoma it was -9.26% (active); in the assay on SW-620 colon, -45.8% (active); with MCF7 breast, -37.6% (active); in the assay with HCT-116 colon it was -67.6% (active). Moreover, the growth with HCC-2998 colon was -93.5% (active); in the assay on KM12 colon, -28.4% (active); in the assay on MDA-MB-468 breast, -83.1% (active).
As for `COc1cc(C=O)ccc1Oc1nc(Nc2ccc(F)cc2)nc(N(C)C)n1`, the growth is 33.3% and 66.1% in the assay with T-47D breast; 77.3% and 16.5% in the assay on BT-549 breast; 71.1% and 88.1% in the assay with MDA-MB-435 melanoma; 94.4% and 50.4% with SW-620 colon; 53.2% and 45.4% in the assay on MCF7 breast; 64.9% and 20.3% in the assay on HCT-116 colon. Besides, the growth was 108% and 75.6% in the assay with HCC-2998 colon; 99.3% and 68.5% with KM12 colon; 36.4% and 53.5% in the assay on MDA-MB-468 breast.
As to `COc1ccc2[nH]c(O)c(N=NC(=O)c3ccc4nc(-c5ccc(Cl)cc5)[nH]c4c3)c2c1`, the growth is 13.5% in the assay with T-47D breast; 34.5% in the assay on BT-549 breast; 81.2% in the assay with MDA-MB-435 melanoma; 82.6% in the assay with SW-620 colon; 24.5% in the assay on MCF7 breast; 51.4% in the assay on HCT-116 colon. Also, the growth is 64.6% in the assay with HCC-2998 colon, 78.6% with KM12 colon and -48.3% (active) with MDA-MB-468 breast.
In the case of `CS(=O)(=O)Nc1cccc(-n2c(COc3ccc(OC(F)(F)F)cc3)nc3ccccc32)c1`, the growth is 62.2% and 85% in the assay with T-47D breast; 98% and 96.5% with BT-549 breast; 102% and 103% in the assay on MDA-MB-435 melanoma; 97.3% and 108% with SW-620 colon; 65.6% and 102% in the assay on MCF7 breast; 85.9% and 104% in the assay on HCT-116 colon. Further, the growth was 114% and 113% in the assay on HCC-2998 colon; 91.9% and 101% with KM12 colon; 107% and 106% in the assay on MDA-MB-468 breast.
As to `Cc1ccc(C(=O)Nc2cc(-c3ccncc3)cc(C(F)(F)F)c2)cc1C#Cc1cnc2cccnn12`, the growth in the assay on T-47D breast was 81.6%; with BT-549 breast, 86.8%; in the assay with MDA-MB-435 melanoma it was 33.9%; in the assay with SW-620 colon, 30.7%; with MCF7 breast, 45.9%; in the assay with HCT-116 colon, 23.4%. Besides, the values for the growth in the assay with HCC-2998 colon, with KM12 colon and with MDA-MB-468 breast were 63.5%, 36.2% and 92.7%, respectively.
Take `CC[C@]12C=CCN3CC[C@]4(C(=C(C(=O)OC)C1)Nc1cc(OC)c([C@@H]5[C@H]6O[C@H]6[C@@]6(CC)CC(C(=O)OC)=C7Nc8cc(OC)ccc8[C@@]78CCN5[C@@H]68)cc14)[C@@H]32`: the growth was 25.7% in the assay on T-47D breast; 62.8% in the assay on BT-549 breast; 57.6% in the assay on MDA-MB-435 melanoma; 50.4% in the assay on SW-620 colon; 17.2% in the assay with MCF7 breast; 20.5% in the assay on HCT-116 colon. The growth in the assay with HCC-2998 colon is 112%; in the assay on KM12 colon it was 49.6%; with MDA-MB-468 breast it was 28.9%.
As for `C/C(=N/O)c1ccc(NC(=O)CSc2nnc(-c3ccc4nc(-c5ccc(Cl)cc5)[nH]c4c3)o2)cc1`, the growth with T-47D breast is 97.8%; in the assay with BT-549 breast, -8.14% (active); with MDA-MB-435 melanoma, 18.3%; in the assay on MCF7 breast, 55.3%; in the assay on HCT-116 colon, 69%; in the assay with HCC-2998 colon, 128%. Further, the growth in the assay with KM12 colon is 36.4%.

Source of the values: PubChem BioAssay (NCI).
